Screens as filed in PubChem.
Only some compounds are listed: those with a hit (about 2.6% of all), similar ones and a draw of the others.
Granule exo inh: lytic granule exocytosis inhibition | TALL-104 LAMP-1 surface exposure, flow cytometry; cells stimulated with thapsigargin and PMA | inhibition, % at 10 µM | 360,000 compounds, 0.66% hits | AID 651702;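 active means inhibition above about 55%, limit read from the data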
TLR4-MyD88 BLA: inhibitors of human TLR4-MyD88 binding | AID 861 | 200,000 compounds, 0.18% hits | inhibition, % at 8.4 µM | O00206+Q99836 | HeLa CL3-4 TLR4/MyD88 BLA complementation, FRET ratio; in the data active means inhibition above about 25%;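 further: 0% = vehicle and 100% = reference inhibitor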
TLR9-MyD88 block: inhibitors of human TLR9-MyD88 binding | CHO BLA complementation TLR9-MyD88, CCF4 FRET ratio | inhibition, % at 4.98 µM | 340,000 compounds, 0.21% hits | AID 504734;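 active means inhibition above the mean over all tested compounds plus 3 SD, cut at about 21% in these data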;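 further: 0% = DMSO only wells and 100% = clavulanate BLA inhibitor control wells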
NOD2-RIPK2 inh: blocks binding of human NOD2 to RIPK2; CHO BLA complementation NOD2-RIPK2, CCF4 ratio; AID 624267; O43353; inhibition, % at 4.98 µM; 360,000 compounds, 0.38% hits; in the data active means inhibition above about 21%;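 further: 0% = vehicle only and 100% = reference blocker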
ABHD5 PLIN5 PPI: ABHD5-PLIN5 protein interaction inhibition; Q00G26+Q8WTS1; Split G. princeps luciferase complementation, luminescence, 4 h; inhibition, % at 4 µM; 360,000 compounds, 0.78% hits; AID 602281;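 active means inhibition above the mean inhibition across every tested compound plus 3 SD, cut at about 22% in these data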;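 further: 0% = DMSO only wells and the 100% control is not disclosed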
PRMT1 inh: inhibitors of human PRMT1; recombinant PRMT1, activity-based probe fluorescence polarization; AID 652257; inhibition, % at 2.79 µM; 370,000 compounds, 1.3% hits;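 active means inhibition above about 21% made by adding two undisclosed values, limit read from the data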
Target sequence (Q99873 whole entry, looked up): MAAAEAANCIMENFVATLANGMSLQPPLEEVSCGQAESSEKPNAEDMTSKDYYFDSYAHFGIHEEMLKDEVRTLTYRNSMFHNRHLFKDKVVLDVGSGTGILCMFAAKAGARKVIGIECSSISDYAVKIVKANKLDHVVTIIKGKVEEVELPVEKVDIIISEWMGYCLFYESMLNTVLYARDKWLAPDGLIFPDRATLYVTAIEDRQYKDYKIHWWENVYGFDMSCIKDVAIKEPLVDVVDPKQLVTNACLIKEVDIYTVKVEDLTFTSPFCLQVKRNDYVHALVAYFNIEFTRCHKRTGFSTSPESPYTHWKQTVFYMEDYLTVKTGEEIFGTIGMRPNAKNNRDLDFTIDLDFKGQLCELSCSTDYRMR
ABHD5-PLIN5 conf: confirmation of human ABHD5-PLIN5 interaction inhibitors; 2,200 compounds, 67% hits; inhibition, % at 4 µM; biochemical ABHD5-PLIN5 interaction, luminescence; AID 651612; shares compounds with ABHD5 PLIN5 PPI; in the data active means inhibition above about 23%;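 further: 0% = DMSO vehicle wells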
HNF4 split-luc: HNF4 split-luciferase signal hit, counter-screen. shares compounds with ABHD5 PLIN5 PPI. HNF4 dimerization, luminescence, biochemical. inhibition, % at 4 µM. 2,200 compounds, 77% hits;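 active means mean inhibition across replicate wells exceeding the computed hit threshold, cut at about 13% in these data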;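 further: light from luciferase halves that rejoin when HNF4 fusion proteins dimerize; 0% = DMSO only wells and the 100% control is not given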
* marks the source's active call; other numbers are inactive results; x = no result given.

SMILES	Granule exo inh	TLR4-MyD88 BLA	TLR9-MyD88 block	NOD2-RIPK2 inh	ABHD5 PLIN5 PPI	PRMT1 inh	ABHD5-PLIN5 conf	HNF4 split-luc
COc1ccc(CNC(=O)OC2CC3CC2[C@H]2CCCCN2C3)cc1 (some centres not stated)	x	x	x	x	x	-7.0	x	x
O=C(N/N=C/C=C\c1ccco1)c1cccnc1	0.1	-7.9	1.2	-3.1	15.4	8.2	x	x
COc1cc(Nc2c3c(nc4ccccc24)CCC3)cc(OC)c1OC	15.4	x	-3.7	-0.2	10.3	-2.0	x	x
O=C(OCC(=O)N1CCN(c2ccccc2)CC1)c1ccc(Cl)nc1	-3.0	x	-7.1	4.5	-9.7	-1.8	x	x
COc1cccc(/C=C/c2[nH]c(=O)[nH]c(=O)c2[N+](=O)[O-])c1O	-6.2	x	-10.5	5.8	32.4*	4.6	78.1*	79.8*
Cc1ccc2nc(-c3ccco3)c(CC3CCCCC3)n2c1	14.5	x	x	-4.6	35.0*	x	17.0	21.7*
O=C1C(=O)C(Cl)=C(Cl)C(Cl)=C1Cl	-6.0	x	x	2.9	27.0*	x	51.4*	29.0*
CC1CCN(C(=O)c2ccc(S(=O)(=O)NCc3ccco3)cc2)CC1	-5.2	x	2.7	-4.1	24.0*	2.6	-0.4	7.0
O=C(Cc1ccc(S(=O)(=O)N2CCOCC2)s1)NCCc1ccc(F)cc1	-4.0	x	-6.7	-12.7	0.7	-1.3	x	x
COC(=O)[C@]12C[C@H](CC(=O)N3CCOCC3)C(=O)N(CCC3=CCCCC3)C1=C[C@H](COCc1ccccc1)O[C@@H]2C	x	x	x	x	x	0.4	x	x
CCOc1ccc(N(C(=O)c2snc(C(N)=O)c2N)C(CC)C(=O)NC2CCCC2)cc1 (configuration not stated)	8.1	x	-6.6	-9.8	-5.4	2.5	x	x
O=C(/C=C/c1ccc(Br)cc1)c1ccc(NC2=NCCCS2)cc1	17.0	-16.4	6.8	8.2	88.6*	5.0	95.0*	83.9*
O=C(/C=C/c1ccccc1)c1ccc(NC2=NCCCS2)cc1	1.8	-3.0	3.3	13.3	61.6*	3.0	72.1*	61.6*
CCOC(=O)c1c(NC(=O)/C=C/C(=O)O)sc(C)c1-c1ccc(C)c(C)c1	24.7	-1.1	-6.8	-1.5	24.6*	13.0	19.6	2.6
CCOC(=O)CN1C(=O)[C@]2(OCCC=C[C@H]2C)c2cc(OC)ccc21	x	x	x	x	x	4.0	x	x
COC(=O)C1=C(C)N(C)C(=NCc2ccccc2)NC1c1cccc(Cl)c1 (configuration not stated)	x	x	x	x	x	1.1	x	x
O=C1NC(Cc2cnc[nH]2)C(=O)N2CCCC12 (configuration not stated)	x	x	x	x	x	6.6	x	x
O=C(/C=C/c1cccc([N+](=O)[O-])c1)c1ccc([N+](=O)[O-])o1	-1.6	x	7.5	5.4	72.0*	4.2	105.2*	110.9*
COC(=O)C[C@@H]1CC[C@H]2[C@@H](COc3ccc(NC(=O)Nc4cccc(F)c4)cc3C(=O)N2C)O1	x	x	x	x	x	2.2	x	x
C=C1C(=O)[C@]23C[C@H]1CCC2[C@]1(C)C(=O)CC[C@@](C)(C(=O)O)C1C[C@@H]3O (some centres not stated)	26.2	x	x	2.5	46.4*	13.6	40.8*	100.4*
Cc1cc(-c2nn(-c3ccccc3F)cc2CN2CCN(c3ccncc3)CC2)c(C)s1	11.1	4.0	14.2	11.7	28.2*	2.1	6.6	-2.9
Cc1nc2[nH]c(=S)[nH]c(=O)c2nc1C	-10.6	x	1.6	3.6	-9.9	1.0	x	x
Brc1ccc2nc(-c3ccco3)c(CC3CCCCC3)n2c1	6.7	x	x	0.1	23.8*	11.5	28.3*	37.8*
Cc1ccc(CC2(OCCN(C)C)CCC(C(C)(C)C)CC2)cc1 (configuration not stated)	-2.9	x	-0.7	-10.8	26.4*	-2.3	30.2*	1.7
C=C1C(=O)[C@@]23[C@H](O)C[C@@H]4C(C)(C)CC[C@H](O)[C@]4(C)[C@@H]2C[C@H](O)[C@@H]1[C@H]3O	7.6	-11.2	6.0	-4.8	80.2*	22.5*	89.2*	98.7*
SMILES	Granule exo inh	TLR4-MyD88 BLA	TLR9-MyD88 block	NOD2-RIPK2 inh	ABHD5 PLIN5 PPI	PRMT1 inh	ABHD5-PLIN5 conf	HNF4 split-luc
NC(=O)c1ncn([C@@H]2O[C@H](C(=O)N3CCN(Cc4ccccn4)CC3)[C@@H](O)[C@H]2O)n1	x	x	x	x	x	-3.3	x	x
Nc1ccn([C@@H]2O[C@H](C(=O)N[C@H](Cc3ccccc3)C(=O)N3CCN(CC(=O)N4CCCC4)CC3)[C@@H](O)[C@H]2O)c(=O)n1	x	x	x	x	x	6.1	x	x
Cc1ccccc1NC(=O)C(=Cc1ccc(C(=O)O)cc1)C(=O)Nc1ccccc1C	15.4	-2.9	-2.3	3.2	27.4*	0.5	64.8*	45.5*
O=C1NC[C@@H](c2ccccc2)OC(=O)[C@H](Cc2ccc(F)cc2)C/C=C\C[C@@H]1CC(=O)N(CCO)Cc1ccccc1	-16.8	x	-3.2	3.7	-4.4	1.2	x	x
O=C(/C=C/c1cccc([N+](=O)[O-])c1)c1ccco1	-7.9	x	-3.6	4.0	70.8*	-0.7	96.5*	97.3*
CN(C)c1ccc(C(=O)NCC2CCN(C(=O)C(=O)c3cccs3)CC2)cc1	x	x	x	x	x	-0.5	x	x
Cc1ccc(C)c(/C=C/C(=O)c2ccccc(=O)c2O)c1	-1.6	2.7	-3.2	3.5	29.8*	15.4	55.6*	34.7*
COc1cc(F)ccc1Oc1cccc2c1S(=O)(=O)N(C1CC1)C[C@@H](COCc1ccccc1)O2	x	x	x	x	x	-5.6	x	x
C#CCOCCOCCOCCNc1nc(N2CCN(C(=O)Cn3cc(CCCN=C(N)N)nn3)CC2)nc(N2CCN(C(=O)[C@H]([C@@H](C)CC)n3cc(CCCCN)nn3)CC2)n1	-7.8	x	-12.7	-3.6	-3.8	-0.1	x	x
Fc1ccc(N=C2NN=C(c3cc(F)ccc3F)CS2)cc1	1.9	-6.2	-1.6	4.5	-12.5	6.6	x	x
CCOC(=O)C1(CCOc2ccccc2)CCN(Cc2cccc(-n3cccn3)c2)CC1	8.6	1.4	14.3	-4.3	-0.8	-3.8	x	x
O=C(O)c1ccc2c(c1)C(=O)N(c1cccc(C(=O)/C=C/c3ccccc3)c1)C2=O	3.3	-8.5	-2.9	8.6	46.2*	6.7	97.3*	91.4*
C=C1C(=O)[C@@]23[C@H](O)C[C@@H]4C(C)(C)CC[C@H](O)[C@@]4(C)[C@@H]2CC[C@@H]1[C@H]3O	0.3	-4.2	-6.0	19.8	52.8*	6.6	84.8*	77.8*
O=C1CCN(Cc2ccc(O)cc2)CCN1[C@H](CO)c1ccccc1	-1.1	x	3.3	-3.7	47.4*	-0.1	4.4	14.8*
COc1ccc(Nc2nnc(SCC(=O)N3CCCC3)s2)cc1	0.6	-3.2	-3.8	-5.2	-4.7	2.1	x	x
CS(=O)(=O)N1CCSC1c1ccc(Br)cc1 (configuration not stated)	-2.9	x	-9.2	-14.1	9.2	-0.4	x	x
COc1cc(C(=O)N2CCCC(C)(C(=O)NS(=O)(=O)C3CC3)C2)cc(OC)c1OC (configuration not stated)	-4.8	x	x	2.3	11.8	3.0	x	x
